# Experimental data: PubChem BioAssay
# Activity calls are given as the source filed them.
# Test: PSAC antagonists in infected red cells, primary screen, cell-based, P. falciparum Indochina, OD700, 1 h (AID 1154)
# Settings: P. falciparum Indochina infected RBC osmotic lysis, higher = more signal, called active from +8 up or from −8 down
row,Structure (SMILES),z-score
1,[N-]=[N+]=NCc1ccccc1C[C@]1(C(=O)NCC(O)CO)N=C(c2ccc(OCCCO)cc2)O[C@H]1c1ccccc1N=[N+]=[N-] (stereo partly specified),31.1 (active)
2,[N-]=[N+]=NCc1ccccc1[C@@H]1OC(c2ccc(OCCCO)cc2)=N[C@]1(Cc1ccccc1N=[N+]=[N-])C(=O)NCc1ccccc1,21.8 (active)
3,O=C1OCC=C[C@H]2OC34C=CCN(c5ccc(Cl)cc5)C(=O)[C@H]3N(CCCCCCO)C(=O)[C@@H]4[C@@H]12 (stereo partly specified),1.73 (inactive)
4,CC(C)C[C@@H]1NC(=O)[C@H]2C[C@@H](C(=O)NCCCCCNC(=O)CS)[C@@H](c3cccc(OCCO)c3)N2C1=O,2.59 (inactive)
5,COC(=O)[C@@]1(Cc2ccccc2)[C@H]2c3cc(C(=O)N4CCCC4)n(Cc4ccc(C)o4)c3C[C@H]2CN1C(=O)c1ccccc1,1.63 (inactive)
6,O=C1c2ccccc2[C@@]2(Cc3ccccc3N(Cc3ccccc3)C2=O)[C@H](c2ccc(CO)cc2)N1C1CCCCC1,-0.101 (inactive)
7,COc1ccccc1CN1C(=O)c2ccccc2[C@@H](C(=O)NCCN2CCOCC2)[C@@H]1c1ccc(CO)cc1,2.67 (inactive)
8,COc1cccc(C(=O)O[C@H]2CC[C@]3(C)C4=C(CCC3C2(C)C)[C@]2(C)CC[C@H]([C@H](C)CCCC(C)C)[C@@]2(C)CC4)c1 (stereo partly specified),-0.264 (inactive)
9,C[C@H]1NC(=O)[C@H](Cc2ccccc2)NC(=O)[C@@]23C(=O)N[C@@H](Cc4ccccc4)C2[C@H](C)[C@@]2(C)O[C@H]2C3/C=C/C/C=C\CNC1=O (stereo partly specified),2.27 (inactive)
10,CS(=O)(=O)CCOC(=O)C1=CC(CCCO)=CC(c2cccs2)N(Cc2cc3c(cc2Br)OCO3)C=C1C(=O)OCCS(C)(=O)=O (stereo unspecified),5.62 (inactive)

# Test: PSAC antagonists in infected red cells, primary screen, cell-based, P. falciparum Indochina, OD700, 2 h (AID 1155);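 note: lysis reports solute entry through the parasite surface anion channel PSAC; channel blockers reduce lysis of infected cells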
# Settings: P. falciparum Indochina infected erythrocytes, osmotic lysis OD700; higher = more signal, called active from +8 up or from −8 down
row,Structure (SMILES),z-score
1,CC1CC/C=C\[C@H]2OC34C=CCN(Cc5ccccc5)C(=O)[C@H]3N(CCCCCO)C(=O)[C@@H]4C2C(=O)O1 (stereo partly specified),-0.0369 (inactive)
2,COCCOC(=O)N1C(=O)[C@@]2(c3cc(C#CCNC(N)=O)ccc31)[C@H](C(=O)N1CCc3cc(OC)c(OC)cc3C1)[C@H]1C(=O)O[C@H](c3ccccc3)[C@H](c3ccccc3)N1[C@@H]2c1ccc(OCCO)cc1,1.37 (inactive)
3,O=C1OCCC/C=C\[C@H]2OC34C=CCN(Cn5nnc6ccccc65)C(=O)[C@H]3N(CCCCCO)C(=O)[C@@H]4C12 (stereo partly specified),0.0767 (inactive)
4,O=C(O)[C@@]1(Cc2ccccc2)N=C(c2ccc(OCCCO)cc2)O[C@H]1c1ccccc1,0.132 (inactive)
5,Cc1ccc(S[C@]2(C(=O)NC3CC3)CC(=O)N(C3CCCCC3)[C@@H]2c2ccc(CO)cc2I)cc1,0.898 (inactive)
6,O=C/C=C/c1ccc2c(c1)OCO2,-1.11 (inactive)
7,CC(C)(C)OC(=O)CC[C@@]1(C(=O)O)N=C(c2ccc(OCCCO)cc2)O[C@@H]1c1ccccc1N=[N+]=[N-],28.4 (active)
8,COCCOC(=O)N1C(=O)[C@@]2(c3cc(C#CCC(C(=O)OC)C(=O)OC)ccc31)[C@H](C(=O)N1CCN(c3ncccn3)CC1)[C@H]1C(=O)O[C@H](c3ccccc3)[C@H](c3ccccc3)N1[C@@H]2c1ccc(OCCO)cc1,3.12 (inactive)
9,COCCOC(=O)N1C(=O)[C@@]2(c3cc(C#CCC(C(=O)OC)C(=O)OC)ccc31)[C@H](c1ccc(O)cc1)N1[C@H](c3ccccc3)[C@H](c3ccccc3)OC(=O)[C@H]1[C@@H]2C(N)=O,1.33 (inactive)
10,C=CCOC(=O)[C@@H]1[C@H]2C(=O)O[C@H](c3ccccc3)[C@H](c3ccccc3)N2[C@H](c2ccc(OCCOC(=O)[C@@H]3C[C@@H]4C(=O)NCC(=O)N4[C@@H]3c3cccc(OCCO)c3)cc2)[C@@]12C(=O)Nc1ccc(I)cc12,0.636 (inactive)
11,C#CCN(C(/C=C/c1ccccc1)CO)C(C(=O)O)c1ccccc1 (stereo unspecified),-1.57 (inactive)
12,COC(=O)[C@@]1(Cc2ccc(F)cc2)[C@H]2c3cc(C(=O)N4CCCC4)n(Cc4cccc5ccccc45)c3C[C@H]2CN1C(=O)c1ccccc1,1.03 (inactive)
13,CC(C)CNC(=O)[C@@H]1c2ccccc2C(=O)N(Cc2cc(C(F)(F)F)cc(C(F)(F)F)c2)[C@H]1c1ccc(CO)cc1,0.0238 (inactive)
14,COc1cc2c(cc1OC)CN(C(=O)[C@@H]1[C@H]3C(=O)O[C@H](c4ccccc4)[C@H](c4ccccc4)N3[C@H](c3ccccc3OCCO)[C@@]13C(=O)Nc1ccc(C#CCNC(N)=O)cc13)CC2,-0.45 (inactive)
15,COC(=O)c1ccc(C(O)C2C=CC3C(=O)N(c4ccccc4)C(=O)C3N2Nc2ccc(C#N)cc2)o1 (stereo unspecified),1.66 (inactive)
16,CC(=O)NCCCC[C@@H]1NC(=O)[C@@H]2C[C@H](C(=O)NCCCCCCNC(=O)CS)[C@H](c3ccc(O)cc3)N2C1=O,0.2 (inactive)
17,O=c1cccc(C=Cc2ccccc2)o1,0.88 (inactive)
18,COc1ccc([Si](C)(C)[C@@H]2[C@@H](CC(=O)N3CCC[C@H]3CO)O[C@]3(C(=O)N(C)c4c(Br)cc(C)cc43)[C@H]2C)cc1,0.576 (inactive)

row,Structure (SMILES),z-score
1,CC(C)N1C(=O)[C@@]2(c3ccc([N+](=O)[O-])cc3)CC(=O)N(CC34CC5CC(CC(C5)C3)C4)[C@@H]2c2ccc(CO)cc21,0.328 (inactive)
2,COC(=O)[C@@]1(Cc2ccccc2)N=C(c2ccc(OCCCO)cc2)O[C@H]1c1ccccc1N=[N+]=[N-],24.1 (active)
3,N#Cc1ccc(NN2C(C(O)c3ccc([N+](=O)[O-])cc3)C=CC3C(=O)N(c4ccccc4)C(=O)C32)cc1 (stereo unspecified),2.06 (inactive)
4,[N-]=[N+]=Nc1ccccc1[C@@H]1OC(c2ccc(OCCCO)cc2)=N[C@]1(CCS(=O)(=O)c1ccccc1)C(=O)N1CCOCC1,25.4 (active)
5,O=C(O)[C@H]1C[C@H]2C(=O)NCC(=O)N2[C@H]1c1ccc(O)cc1,0.898 (inactive)
6,O=c1cccc(CCc2ccccc2)o1,0.584 (inactive)
7,CCN(CC)c1ccc(N2CC=CC34O[C@@H]5C=CCCOC(=O)C5[C@H]3C(=O)N(CCCCCO)[C@@H]4C2=O)cc1 (stereo partly specified),-0.0803 (inactive)
8,COCCCNC(=O)[C@@]1(c2ccc([N+](=O)[O-])cc2)CC(=O)N(CC23CC4CC(CC(C4)C2)C3)[C@@H]1c1ccc(CO)cc1,0.958 (inactive)
9,[N-]=[N+]=NCc1ccccc1C[C@]1(C(=O)NCC(O)CO)N=C(c2ccc(OCCCO)cc2)O[C@H]1c1ccccc1N=[N+]=[N-] (stereo partly specified),32.2 (active)
10,[N-]=[N+]=NCc1ccccc1[C@@H]1OC(c2ccc(OCCCO)cc2)=N[C@]1(Cc1ccccc1N=[N+]=[N-])C(=O)NCc1ccccc1,4.97 (inactive)
11,O=C1OCC=C[C@H]2OC34C=CCN(c5ccc(Cl)cc5)C(=O)[C@H]3N(CCCCCCO)C(=O)[C@@H]4[C@@H]12 (stereo partly specified),0.398 (inactive)
12,CC(C)C[C@@H]1NC(=O)[C@H]2C[C@@H](C(=O)NCCCCCNC(=O)CS)[C@@H](c3cccc(OCCO)c3)N2C1=O,0.505 (inactive)
13,COC(=O)[C@@]1(Cc2ccccc2)[C@H]2c3cc(C(=O)N4CCCC4)n(Cc4ccc(C)o4)c3C[C@H]2CN1C(=O)c1ccccc1,0.547 (inactive)
14,O=C1c2ccccc2[C@@]2(Cc3ccccc3N(Cc3ccccc3)C2=O)[C@H](c2ccc(CO)cc2)N1C1CCCCC1,0.546 (inactive)
15,COc1ccccc1CN1C(=O)c2ccccc2[C@@H](C(=O)NCCN2CCOCC2)[C@@H]1c1ccc(CO)cc1,0.0298 (inactive)
16,COc1cccc(C(=O)O[C@H]2CC[C@]3(C)C4=C(CCC3C2(C)C)[C@]2(C)CC[C@H]([C@H](C)CCCC(C)C)[C@@]2(C)CC4)c1 (stereo partly specified),-0.611 (inactive)
17,C[C@H]1NC(=O)[C@H](Cc2ccccc2)NC(=O)[C@@]23C(=O)N[C@@H](Cc4ccccc4)C2[C@H](C)[C@@]2(C)O[C@H]2C3/C=C/C/C=C\CNC1=O (stereo partly specified),0.142 (inactive)
18,CS(=O)(=O)CCOC(=O)C1=CC(CCCO)=CC(c2cccs2)N(Cc2cc3c(cc2Br)OCO3)C=C1C(=O)OCCS(C)(=O)=O (stereo unspecified),0.944 (inactive)
